Compound activity deposited in PubChem BioAssay by National Center for Advancing Translational Sciences (NCATS).
This excerpt belongs to a sample that is enriched for hits.
KDM5B inhibitor = inhibitors of human KDM5B histone demethylase. Q9UGL1. KDM5B demethylase, FDH-coupled NADH fluorescence (FDH is formaldehyde dehydrogenase). Potency, µM (highest dose often 57.7 µM), most hits filed as inhibitors. 2.6% of 220,000 active. AID 1347165; active = well fitted inhibition curve with a large enough effect; note: 0% is about no effect; nearly all actives have a fitted effect of over 70% in size
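KDM5BΔAP (200 nM final) in 50 mM HEPES pH 7.5, 0.01% Tween-20 was preincubated 10 min at RT with compound over a concentration range. Substrate mix (H3K4me3 12.5 µM, α-KG 25 µM, Fe²⁺, ascorbate, NAD⁺, FDH) was added, and NADH fluorescence change over 30 min gave dose-response curves.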
Numbers without * were called inactive; i = inactive. Potency is the fitted concentration of half-maximal effect.

SMILES	KDM5B inhibitor
CCOc1cc(COC(=O)c2ccc(S(=O)(=O)N3CCCC3)cc2)ccc1OC(F)F	i
CC(=O)N1CCN(C(=O)C[C@@H]2C[C@@H](C(C)C)[C@H](CNC(=O)Nc3cccc(F)c3)C=C2C)CC1	i
Cc1nn(-c2ccccc2)c(C)c1CN(C)S(=O)(=O)c1c(Cl)cccc1Cl	i
Cc1ccc(N/N=C/c2cccc(/C=N/Nc3ccc(C)c(Cl)c3)c2)cc1Cl	i
COc1ccc(NC(=O)Cn2c(-c3ccc(Cl)cc3)nc(C)c(CCO)c2=O)cc1OC	i
Cc1ccc(-c2cc(C(=O)N3CCSCC3)c3cnn(C)c3n2)c(C)c1	i
CC[C@@H]1CC2C3CCC4=C/C(=N/O)CC[C@]4(C)C3CC[C@]2(C)[C@H]1/C(C)=N/O (stereo not given in full)	i
COc1ccccc1N1CCCc2ncc(C(=O)Nc3cccc(C(F)(F)F)c3)cc21	32µM*
O=c1cc(N2CCOCC2)oc2c(N3CCN(c4ccccn4)CC3)nccc12	i
CC(C)n1nc(OC(C)(C)C(=O)NC2CCC(O)CC2)c2cc(CN3CCOCC3)ccc21 (stereo not given)	25µM*
CC(C)c1nccn1CCCNC(=O)c1ccc(N2CCC(CO)CC2)nc1	i
CCCOc1ccccc1NC(=O)c1nn(C)c(=O)c2ccccc12	i
O=C(Cc1c[nH]c2ncc(-c3ccc(F)c(Cl)c3)cc12)NCc1cccnc1	32µM*
CCN(CC)C1=NC(=O)C(CC(=O)Nc2cccc(C(=O)NCCc3ccccc3OC)c2)S1 (stereo not given)	i
Brc1ccc(-c2noc(/C=C/c3ccccc3)n2)cc1	i
Cc1cccc(C)c1Nc1c(-c2ccccc2O)nc2cnccn12	i
COc1ccccc1Oc1c(C)oc2cc(OCC(=O)Nc3ccc(C)cc3C)ccc2c1=O	i
CC1(COc2cccnc2)COc2ccc(C(=O)NCc3ccc(F)cc3)cc2N1 (stereo not given)	32µM*
COc1ccccc1C(=O)NC1CCC(C)CC1 (stereo not given)	i
CN(C)CCNC(=O)C(=O)Nc1cccc2ncccc12	i
Cc1noc2c(NC3CCN(C)CC3)cc(-c3cccs3)nc12	i
O=C(NC1CCC(C(F)(F)F)CC1)C1CCCCC1 (stereo not given)	i
COCCNC(=O)C(C)(C)Oc1nn(Cc2cccc(Cl)c2)c2ccccc12	i
NC(=O)C1CN(CC(=O)Nc2ccccc2Sc2ccc(Cl)cc2)c2ccccc2O1 (stereo not given)	i
O=c1[nH]c(CN2CCCCCCC2)nc2c(Br)cc(Br)cc12	i
SMILES	KDM5B inhibitor
C#CCN(Cc1ccc(C)cc1)C(=O)C1CCCN(C(=O)CC)C1 (stereo not given)	i
Cc1ccccc1CCN1CCCC(CN(C)C(=O)c2cc3ccccc3[nH]2)C1 (stereo not given)	i
COC1CCN(C(=O)c2cnc3c(c2)N(Cc2ccccc2)CCC3)CC1	40µM*
CC(C)C(CNC(=O)C1CCN(c2nc3ccccc3o2)CC1)N(C)C (stereo not given)	i
CCCCNC(=O)c1cc(NC(=O)CC)cc2nc(C)ccc12	25µM*
CC(C)(C)OC(=O)N1CCC(CNC(=O)c2ccc(F)cc2F)CC1	i
CS(=O)(=O)N[C@H]1C[C@H]2C(=O)Nc3ccc(-c4ccc5c(c4)OCO5)cc3C(=O)N2C1	i
O=C1c2cnc(-c3cccc(C(F)(F)F)c3)nc2OCCN1Cc1ccccc1	i
Cc1oc(-c2cccc(C(F)(F)F)c2)nc1CN1CCCC(CO)C1 (stereo not given)	i
Cc1nc2c(c(=O)[nH]1)C(c1cc(F)cc(F)c1)CC(=O)N2 (stereo not given)	i
O=C(c1ccc(Cl)cc1)N1CC2(CCCN2C2COC2)Cc2ccccc21 (stereo not given)	89µM*
O=C(NCCNC(=O)C1CC1)c1cc2ccccc2oc1=O	i
CCc1cccc(C)c1NS(=O)(=O)c1ccc(-c2coc(C)n2)cc1	i
Cc1ccc2c(c1)NC(SCC(=O)Nc1cccc(Br)c1)=NS2(=O)=O	i
CCCCNC(C(=O)c1c[nH]c2c(CC)cccc12)c1ccccc1 (stereo not given)	i
Cc1ccc(C#N)c(N2CCC(c3nnc(Cn4cncn4)n3C)CC2)n1	28µM*
Cc1nn(-c2ccc(F)cc2)c(Oc2ccccc2)c1CCC(=O)NCC1CCCO1 (stereo not given)	i
COc1cccc(-c2nc(C3CC(=O)N(c4ccc(C)cc4)C3)no2)c1 (stereo not given)	i
COc1ccc(N2C(=O)C3(CCCCC3)C2C(=O)NCCCN2CCCCC2)cc1 (stereo not given)	i
CC(=O)c1ccc(NC(=O)COC(=O)c2csc(NCc3ccccc3)n2)cc1	i
Cc1ccc(S(=O)(=O)N2CCC(CCC(=O)NC3CC3)CC2)cc1	i
COc1ccc2cc(C(=O)N3CCC(Cc4ccc(C(=O)NC5CC5)cc4)CC3)[nH]c2c1	35µM*
Cc1ccccc1C(=O)NCC(c1ccccc1)c1c[nH]c2ccccc12 (stereo not given)	i
O=C1NCc2ccccc2CC12CCN(Cc1ccc3ccccc3c1)C2 (stereo not given)	i
Cc1ccc2nc(C)c(C(=O)N3CCN(Cc4ccccc4)CC3)cc2c1	i
SMILES	KDM5B inhibitor
Cc1ccccc1CN1Cc2nc(-c3ccccc3)ccc2OCC1=O	i
COc1ccc(CN2CCC[C@H]2c2nc(-c3ccc(N4CCC(C(N)=O)CC4)nc3)no2)c(O)c1	i
COc1ccc(OC)c(CN2CCN(C(=O)c3cn(C)nc3-c3ccc4c(c3)OCCCO4)CC2)c1	i
Cc1nc(CNCc2cccc(NC(=O)c3cccc(F)c3)c2)cs1	i
O=C(NC1CCCC1)C1(CCO)CCN(Cc2ccccc2)C1 (stereo not given)	i
O=C(c1ccc([N+](=O)[O-])cc1)N1CCCC1	i
CC(C)(C)C1CCC2(CC1)C(C(=O)c1ccc(F)cc1)C2(C#N)C#N (stereo not given)	i
CC(=O)Nc1ccc(CN2C[C@@H](F)[C@@H](OCc3nc4ccccc4n3C)C2)cc1	32µM*
Cc1ccc(/C=N/Nc2ccc(S(=O)(=O)Nc3cccc(Cl)c3)cc2[N+](=O)[O-])s1	i
O=C(CCC1CCCC1)N1CCN(C(=O)c2cc(=O)[nH]c3ccccc23)CC1	i
COc1cccc(CCC(=O)NCc2nnc3cc(-c4nc(C5CC5)no4)ccn23)c1	28µM*
COc1cccc(CCNC(=O)c2c(C)noc2-c2ccc3c(c2)OCO3)c1	14µM*
CCn1nccc1C(=O)NCCn1ccn2nc(-c3ccc(C)c(C)c3)cc2c1=O	35µM*
CC(C)(C)C(=O)Nc1cccc(NC(=O)c2cc(Cl)ccc2F)c1	i
O=C(Cn1c(=O)c2c(n1Cc1ccccc1)CN(Cc1ccccc1)CC2)N1CCC(c2ccccc2)CC1	i
O=C(NCCc1cnc(-c2ccccc2)[nH]1)c1ccc(Br)cc1	i
Cc1cccc(NC(=O)CSc2nncn2CCc2cccs2)c1C	i
Cc1noc(C)c1S(=O)(=O)N1CCCCCCn2c(nnc2-c2ccc(F)cc2)CC1	i
Cc1cc(C)n(CCC(=O)N[C@@H]2CN(Cc3ccccc3)C[C@H]2CN(C)C)n1	i
CCc1noc(-c2ccn3c(CNC(=O)CCc4ccccc4)nnc3c2)n1	25µM*
Cc1ccc(Sc2nc3c(c(=O)[nH]c(=O)n3C)n2Cc2ccccc2)cc1	i
COc1ccccc1CN1CCC2(CC1)OC(=O)N(Cc1ccccc1F)C2(C)c1ccccc1 (stereo not given)	i
Clc1ccc(CN2CCc3ccccc3C2)cc1	i
CCOc1cccc2c(C)nc(Nc3nc(C)c(CC)c(=O)[nH]3)nc12	i
CC1=C[C@@H](CNC(=O)c2cnccn2)[C@H](C(C)C)C[C@H]1CC(=O)O	i
